{"source": "PubChem BioAssay (NCATS)", "note": "Values without a mark were called inactive. Results filed as inconclusive are left out. Calls of active or inactive are those of the source. Calls follow the shape of the dose curve; as a rule, active = well fitted curve in the direction sought with a large enough effect; inconclusive = small, poorly fitted or top-dose-only effect, or another doubt; inactive = no such curve, though single readings can be large; an effect the other way counts as inactive or inconclusive. Positions of bridges follow the written chain, without caps; N, C: chain ends. Non-standard residues stand in square brackets, D forms with d. Residues, ends and D or L forms follow the SMILES beside them. ξ: configuration not given here. *: point of attachment. Octanoyl(6-Me) = CCC(C)CCCCC(=O)*; ξThr(3R) = C[C@@H](O)C(N)C(=O)O; dDab = NCC[C@@H](N)C(=O)O; Dab = NCC[C@H](N)C(=O)O", "data": [{"system": "Nanoluciferase (engineered Oplophorus gracilirostris luciferase)", "test": "Primary Nanoluciferase (NLuc) qHTS assay for identification of artifact compounds. (AID 1845222)", "details": "NLuc-conditioned medium, Nano-Glo luminescence, 5 min; series mostly up to 54.1 µM; activity, negative = inhibition: at the top concentration", "procedure,_shortened": "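Using secreted nanoluciferase in S16 culture medium (0.22 um filtered, 1:55 dilution), compounds were preincubated 15 min at RT. Signal was generated with Nano-Glo reagent (1:100) over 5 min.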", "units": {"activity, negative = inhibition": "%"}, "values": [{"smiles": "CCC[C@H]1C[C@H](C(=O)N[C@@H]([C@@H]2O[C@@H](SC)[C@@H](O)[C@@H](O)[C@@H]2O)[C@H](C)Cl)N(C)C1", "activity, negative = inhibition": -4.55}, {"smiles": "CC(C)n1cnc2c(NCCc3ccc(O)cc3)nc(-c3csc4ccccc34)nc21", "activity, negative = inhibition": -5.84}]}, {"system": "not listed separately", "test": "Primary redox qHTS assay for identification of artifact compounds. (AID 1845223)", "details": "Amplex Red/HRP redox cycling with DTT, fluorescence; series mostly up to 53.8 µM; redox activity (% of DA3003): at the top concentration", "procedure,_shortened": "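Redox-cycling detection via DTT (250 uM final) oxidation coupled to Amplex Red (25 uM)/HRP (250 mU/mL) in HBSS. 15 min preincubation plus 30 min after DTT, room temperature. Ex/Em 525/598 nm; 4-parameter Hill fit against DMSO and 10 uM DA3003.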", "units": {"redox activity (% of DA3003)": "%"}, "values": [{"smiles": "CC(C)(N)c1ccc(-c2nc3ccccc3nc2-c2ccccc2)cc1", "redox activity (% of DA3003)": 14.8}, {"smiles": "COc1ccc(S(=O)(=O)Nc2cccnc2Nc2ccc(O)cc2)cc1", "redox activity (% of DA3003)": -8.23}, {"smiles": "CCC[C@H]1C[C@H](C(=O)N[C@@H]([C@@H]2O[C@@H](SC)[C@@H](O)[C@@H](O)[C@@H]2O)[C@H](C)Cl)N(C)C1", "redox activity (% of DA3003)": 16.3}, {"smiles": "CC(C)n1cnc2c(NCCc3ccc(O)cc3)nc(-c3csc4ccccc34)nc21", "redox activity (% of DA3003)": -3.7}]}, {"system": "not listed separately", "test": "Quantitative High-Throughput drug screen in 47 multiple myeloma cell lines against the NCATS MIPE library collection: FR4_PLB cell viability assay (AID 1918924; also: nearly all actives have a fitted effect of over 35% in size; also: potency is read from the fitted curve at half-maximal effect)", "details": "FR4_PLB myeloma cells viability, CellTiter-Glo ATP, 48 h; series mostly up to 45.8 µM; viability (% of DMSO control): at the top concentration", "procedure,_shortened": "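Relative luminescence from CellTiter-Glo served as the viability signal, referenced to DMSO-treated (100%) and cell-free medium (0%) controls. Treatment lasted 48 hours at 37C with 500 cells per well.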", "units": {"viability (% of DMSO control)": "%"}, "values": [{"smiles": "CCOc1cc2ncc(C#N)c(Nc3ccc(OCc4ccccn4)c(Cl)c3)c2cc1NC(=O)C=CCN(C)C", "Potency": "2.35 µM (active)"}, {"smiles": "C[C@H](O)[C@@H]1C(=O)N2C(C(=O)O)=C(S[C@@H]3CN[C@H](CNS(N)(=O)=O)C3)[C@@H](C)[C@@H]12", "viability (% of DMSO control)": 117}, {"smiles": "CC(C=CC(=O)NO)=C[C@@H](C)C(=O)c1ccc(N(C)C)cc1", "Potency": "0.332 µM (active)"}, {"smiles": "COc1ccc(S(=O)(=O)Nc2cccnc2Nc2ccc(O)cc2)cc1", "Potency": "0.0264 µM (active)"}, {"smiles": "O=C(C[C@@H]1CC=CCCC(=O)O[C@H](c2ccccc2)CNC1=O)NCc1ccc(Cl)cc1", "Potency": "16.6 µM (active)"}, {"smiles": "CC[C@]12C=CCN3CC[C@@]4(c5cc([C@@]6(C(=O)OC)C[C@H]7C[C@@H](C(C)(F)F)CN(Cc8c6[nH]c6ccccc86)C7)c(OC)cc5N(C)[C@H]4[C@@](O)(C(=O)OC)[C@H]1OC(C)=O)[C@@H]32", "Potency": "0.0017 µM (active)"}, {"smiles": "C[C@]12CC[C@@H]3c4ccc(O)cc4CC[C@H]3[C@H]1CC[C@H]2O", "Potency": "16.6 µM (active)"}, {"smiles": "C=C1C(=O)O[C@H]2[C@@H]1CCC(C)=CCC[C@@]1(C)O[C@@H]21", "Potency": "4.69 µM (active)"}, {"smiles": "CC[C@H](CC[C@@H](C)[C@H]1CC[C@H]2[C@@H]3CC=C4C[C@@H](O)CC[C@]4(C)[C@@H]3CC[C@]12C)C(C)C", "viability (% of DMSO control)": 112}, {"smiles": "Nc1nc(=O)n([C@H]2CSC(CO)O2)cc1F", "note": "(some centres not stated)", "viability (% of DMSO control)": 99.3}, {"smiles": "CCNC(=O)Nc1ccc(-c2nc3c(c(N4CCOC[C@H]4C)n2)CCN(C2COC2)C3)cc1", "Potency": "0.935 µM (active)"}, {"smiles": "Cc1ccc2nc(NCCN)c3ncc(C)n3c2c1", "Potency": "3.32 µM (active)"}, {"smiles": "C[C@@H](Oc1ccc2[nH]nc(C=Cc3cnn(CCO)c3)c2c1)c1c(Cl)cncc1Cl", "Potency": "26.4 µM (active)"}, {"smiles": "COc1cc(C(C)C)c(Oc2cnc(NC(CO)CO)nc2N)cc1I", "Potency": "5.26 µM (active)"}, {"smiles": "CC(=O)O[C@@]12CO[C@H]1C[C@H](O)[C@@]1(C)C(=O)[C@H](O)C3=C(C)[C@@H](OC(=O)C(O)[C@@H](NC(=O)OC(C)(C)C)c4ccccc4)C[C@@](O)([C@@H](OC(=O)c4ccccc4)[C@@H]21)C3(C)C", "note": "(some centres not stated)", "viability (% of DMSO control)": 33.2}, {"smiles": "CC(=O)OCC(=O)[C@@]1(O)CC[C@H]2[C@@H]3CCC4=CC(=O)CC[C@]4(C)[C@@H]3C(=O)C[C@@]21C", "viability (% of DMSO control)": 133}, {"smiles": "CCC[C@H]1C[C@H](C(=O)N[C@@H]([C@@H]2O[C@@H](SC)[C@@H](O)[C@@H](O)[C@@H]2O)[C@H](C)Cl)N(C)C1", "viability (% of DMSO control)": 115}, {"smiles": "C[C@@H]1[C@H](C)CC[C@]2(C(=O)O)CC[C@]3(C)C(=CC[C@@H]4[C@@]5(C)C[C@@H](O)[C@H](O)[C@@](C)(CO)[C@H]5CC[C@]43C)[C@@H]12", "viability (% of DMSO control)": 107}, {"smiles": "CC(C)(O)[C@H]1CC[C@@](C)([C@H]2[C@@H](O)C[C@@]3(C)[C@@H]4C[C@H](O[C@@H]5O[C@H](CO)[C@@H](O)[C@H](O)[C@@H]5O)[C@H]5C(C)(C)[C@@H](O[C@@H]6OC[C@@H](O)[C@H](O)[C@@H]6O)CC[C@@]56C[C@@]46CC[C@]23C)O1", "viability (% of DMSO control)": 130}, {"smiles": "O=C(C=Cc1ccc(CN(CCO)CCc2c[nH]c3ccccc23)cc1)NO", "Potency": "0.0743 µM (active)"}, {"smiles": "CCC(C)CCCCC(=O)N[C@@H](CCN)C(=O)NC(C(=O)N[C@H](CCN)C(=O)N[C@@H]1CCNC(=O)C([C@@H](C)O)NC(=O)[C@@H](CCN)NC(=O)[C@@H](CCN)NC(=O)[C@@H](CC(C)C)NC(=O)[C@H](Cc2ccccc2)NC(=O)[C@H](CCN)NC1=O)[C@@H](C)O", "note": "(stereo partly drawn) ({Octanoyl(6-Me)}-[Dab][ξThr(3R)][dDab][dDab][Dab]F[dL][dDab][dDab][ξThr(3R)]; lactam 4-C)", "viability (% of DMSO control)": 109}, {"smiles": "CC(C)n1cnc2c(NCCc3ccc(O)cc3)nc(-c3csc4ccccc34)nc21", "Potency": "20.9 µM (active)"}, {"smiles": "O=C(O)C[C@H](O)C[C@H](O)C=Cc1c(C2CC2)nc2ccccc2c1-c1ccc(F)cc1", "Potency": "10.5 µM (active)"}, {"smiles": "COc1cc(N2CCC(C(N)=O)CC2)ccc1Nc1nc(N)c(Cl)c(Nc2ccccc2S(=O)(=O)C(C)C)n1", "Potency": "14.8 µM (active)"}, {"smiles": "COc1cc([C@@H]2c3cc4c(cc3[C@@H](O[C@@H]3O[C@@H]5CO[C@@H](c6cccs6)O[C@@H]5[C@H](O)[C@@H]3O)[C@H]3COC(=O)[C@H]23)OCO4)cc(OC)c1O", "Potency": "16.6 µM (active)"}, {"smiles": "COc1cc(OC)cc(-c2ccc3ncc4ccc(=O)n(-c5ccc(N6CCNCC6)c(C(F)(F)F)c5)c4c3c2)c1", "Potency": "4.69 µM (active)"}]}]}
